“And” between values parts separate entries of the source, which are not always exact repeats. Equal values may be shown once. This is part of a sample that, as a whole, favours compounds with a hit. Of some 79,000 tested, about 15% had one in any assay. Some compounds were tested as several samples or in several runs, with calls that do not always agree. The source made the active and inactive calls. Cut-off read from the data, not from the text of the source: active = growth inhibition above about 70%; inactive = the rest.
Experiment: NCI Yeast Anticancer Drug Screen. Data for the mec2-1 strain (AID 157)
Conditions: S. cerevisiae mec2-1 strain, at 50.0 µM (retest, dose inferred, filed as 5.0), stronger effect = higher value
In short: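 mec2-1 yeast strain, carrying an alteration in DNA damage repair or cell cycle control, was exposed to compounds; growth inhibition was measured relative to vehicle-treated controls.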

Row | SMILES | growth inhibition
1 | CCCCC(CC)CNP(=S)(NCC(CC)CCCC)NCC(CC)CCCC (stereo not drawn) | 30% (inactive)
2 | Nc1c(Br)cc(Br)c2c1C(=O)c1ccccc1C2=O | 0% (inactive)
3 | O=[N+]([O-])/C=C/c1cc2c(cc1Br)OCO2 | 89% (active)
4 | CC(Br)CN(CC(C)Br)c1ccc2c(c1)Cc1ccccc1-2 (stereo not drawn) | 69% (inactive)
5 | c1ccc2c[n+](CCCCCCCCCC[n+]3ccc4ccccc4c3)ccc2c1 | 98% (active)
6 | CCC[CH2][Sn]([N]=C=S)([N]=C=S)[N]=C=S.O=P(c1ccccc1)(c1ccccc1)c1ccccc1.O=P(c1ccccc1)(c1ccccc1)c1ccccc1 | 15% (inactive)
7 | CN(CCC(N)CC(=O)NC1C=CC(n2ccc(N)nc2=O)OC1C(=O)O)C(=N)N (stereo not drawn) | 98% (active)
8 | O=C1C=CC(=O)N1c1cccc2ccccc12 (tested in a mixture with another compound) | -1% (inactive)
9 | CN(C)c1ccc(N=Cc2c([O-])ccc3ccccc23)cc1.[C-]#[O+].[C-]#[O+].[Ir] | 15% (inactive)

Same assay, conditions: S. cerevisiae mec2-1 strain, at 50.0 µM, stronger effect = higher value

Row | SMILES | growth inhibition
10 | CC(C)(C)CC(C)(C)c1ccc(O)cc1 | 99.7% (active)
11 | CC[n+]1c(/C=C/c2ccc(N(CCCl)CCCl)cc2)ccc2cc(I)ccc21 | 90.8% (active)
12 | CCCCCCC1CCC2CCCC(C)N12 (stereo not drawn) | 70.8% (active)
13 | C[N+](C)(C)CC1CCC(C[N+](C)(C)C)C1=O (stereo not drawn) | -1.05% (inactive)
14 | CCC[CH2][Sn]1([CH2]CCC)[O]C(=O)c2cc(C)ccc2[O]1 | 90.8% (active)
15 | COc1ccc(CC2C(=O)NC(C)C(=O)N(C)C3C(=O)N(C)C(Cc4ccc(O)c(c4)Oc4ccc(cc4)C3O)C(=O)NC(C)C(=O)NC(C)C(=O)N2C)cc1 (stereo not drawn) | 47.5% (inactive)
16 | CC(=O)Nc1cccc([As+](C)(c2cccc(NC(C)=O)c2)c2cccc(NC(C)=O)c2)c1 | -2% (inactive)
17 | COC1OC(COC(C)=O)C(OC(C)=O)C(OC(C)=O)[C]1(OC(C)=O)[Hg][O]C(C)=O (stereo not drawn) | 98.5% (active)
18 | CCOC(=O)C(NC(=O)C(Cc1ccc(N(CCCl)CCCl)cc1)NC(C)=O)C(C)C (stereo not drawn) | 11.3% (inactive) and -1.25% (inactive)
19 | CN1c2cccc[c]2[Sn]([CH3])([CH3])[c]2ccccc21 | 99.2% (active)
20 | Cc1ccc(C(=O)OC(C(=O)O)C(OC(=O)c2ccc(C)cc2)C(=O)O)cc1 (stereo not drawn) (tested in a mixture with another compound) | 9% (inactive) and 93.7% (active)
21 | CC(C)(c1ccccc1)c1ccc(O)cc1 | 99% (active)
22 | CC1(C)N=C(N)N=C(N)N1CCCOc1ccc(NC(=O)c2ccc(S(=O)(=O)F)cc2)cc1 | 49.5% (inactive)
23 | CC1=CC2OC3CC4OC(=O)/C=C/C=C/C(=O)OCCC(C)C(O)C(=O)OCC2(CC1O)C4(C)C31CO1 (stereo not drawn) | 93.1% (active)
24 | C=CCOc1cc2c(ccc1=O)-c1c(cc(OC)c(OC)c1OC)CCC2NC(C)=O (stereo not drawn) | 87.6% (active)
25 | c1ccc2c(c1)[As]=c1ccccc1=[As]2 (stereo not drawn) | 91.5% (active)
26 | CCC(C)(c1ccc(O)cc1)c1ccc(O)cc1 | 99.5% (active)
27 | COc1cc(C2c3cc4c(cc3[C@@H](Nc3ccc(F)cc3)C3COC(=O)[C@H]23)OCO4)cc(OC)c1O (stereo partly drawn) | 91.2% (active)
28 | CC(C)(C)OC(=O)NC(CSC(c1ccccc1)(c1ccccc1)c1cccs1)C(=O)O (stereo not drawn) | 69.2% (inactive)
29 | CCOP(=S)(OCC)OC(c1ccc(Cl)cc1)c1ccc(Cl)cc1 | 6.2% (inactive)

Row | SMILES | growth inhibition
30 | COc1ccc(OC)c(C=O)c1 | -12.2% (inactive)
31 | CC(=O)Oc1cccc2c1CC(C[Se]c1ccccc1)C(=O)O2 (stereo not drawn) | 35.5% (inactive)
32 | CCOC(=S)S | 99.6% (active)
33 | CC(NCCN(C)C)C1CC2CCCCN2C1 (stereo not drawn) | 11.9% (inactive)
34 | Nc1ncc(CCCCc2ccc(NC(=O)Nc3ccc(S(=O)(=O)F)cc3)cc2)c(N)n1 | 99.5% (active)
35 | CC#N.FC(F)(F)C#CC(F)(F)F.FC(F)(F)C#CC(F)(F)F.FC(F)(F)C#CC(F)(F)F.[W] | 99.5% (active)
36 | [Cl][Hg][CH2]CC1CC=CCC1 (stereo not drawn) | 99.5% (active)
37 | CC(=O)O[C@H]1CC[C@H]2[C@@H]3CCC4=CC(=O)CC[C@@H]4[C@H]3CC[C@]12C | 93.5% (active)
38 | c1ccc(P(CCP(c2ccccc2)c2ccccc2)CCP(c2ccccc2)c2ccccc2)cc1 | 93% (active)
39 | Cc1cc(NCc2ccccc2)c2ccccc2[n+]1CCCCCCCCCC[n+]1c(C)cc(NCc2ccccc2)c2ccccc21 | 92.2% (active)
40 | CCCCC(CC)CNP(=S)(NCC(CC)CCCC)NCC(CC)CCCC (stereo not drawn) | 9.55% (inactive)
41 | Nc1c(Br)cc(Br)c2c1C(=O)c1ccccc1C2=O | -9.45% (inactive)
42 | O=[N+]([O-])/C=C/c1cc2c(cc1Br)OCO2 | 99.2% (active)
43 | CC(Br)CN(CC(C)Br)c1ccc2c(c1)Cc1ccccc1-2 (stereo not drawn) | 70.4% (active)
44 | c1ccc2c[n+](CCCCCCCCCC[n+]3ccc4ccccc4c3)ccc2c1 | 91.2% (active)
45 | CCC[CH2][Sn]([N]=C=S)([N]=C=S)[N]=C=S.O=P(c1ccccc1)(c1ccccc1)c1ccccc1.O=P(c1ccccc1)(c1ccccc1)c1ccccc1 | 61.2% (inactive)
46 | CN(CCC(N)CC(=O)NC1C=CC(n2ccc(N)nc2=O)OC1C(=O)O)C(=N)N (stereo not drawn) | 92.8% (active) and 93.4% (active)
47 | O=C1C=CC(=O)N1c1cccc2ccccc12 (tested in a mixture with another compound) | 2.7% (inactive)
48 | CN(C)c1ccc(N=Cc2c([O-])ccc3ccccc23)cc1.[C-]#[O+].[C-]#[O+].[Ir] | 60.4% (inactive)

Reference: PubChem BioAssay (NCI)
